Measured values from the supplement of paper PMC11732987, “Enantioselective OTUD7B fragment discovery through chemoproteomics screening and high-throughput optimisation” (Communications Chemistry, 2025).

Assays:
Assay in all cases: log2 ratio of Biotin-Ahx-Ub-VS probe labelling (fragment/DMSO); higher = less target engagement (more negative = stronger competition), active = hit call of the paper (q ≤ 0.05, log2 ratio ≤ -1)
Conditions in all cases: compound concentration: 200 uM; treatment time: 3 h
[1] = target: USP34 (UniProt Q70CQ2)
In short: (§1)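 Triplicate samples of HEK293T lysate, 495 µg each, received fragment at 200 µM or vehicle for 3 h, followed by Biotin-Ahx-Ub-VS (0.5 µM final) for 1 h. After NeutrAvidin enrichment of labelled DUBs and LysC/trypsin digestion, peptides were run by diaPASEF LC-MS/MS. The values are average log2 fragment/vehicle ratios from global-median-normalised Spectronaut label-free quantities, tested by unpaired t-test on proteins having ≥2 unique peptides.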

[2] = target: T1, USP36 (UniProt Q9P275)
T1 sequence (whole entry): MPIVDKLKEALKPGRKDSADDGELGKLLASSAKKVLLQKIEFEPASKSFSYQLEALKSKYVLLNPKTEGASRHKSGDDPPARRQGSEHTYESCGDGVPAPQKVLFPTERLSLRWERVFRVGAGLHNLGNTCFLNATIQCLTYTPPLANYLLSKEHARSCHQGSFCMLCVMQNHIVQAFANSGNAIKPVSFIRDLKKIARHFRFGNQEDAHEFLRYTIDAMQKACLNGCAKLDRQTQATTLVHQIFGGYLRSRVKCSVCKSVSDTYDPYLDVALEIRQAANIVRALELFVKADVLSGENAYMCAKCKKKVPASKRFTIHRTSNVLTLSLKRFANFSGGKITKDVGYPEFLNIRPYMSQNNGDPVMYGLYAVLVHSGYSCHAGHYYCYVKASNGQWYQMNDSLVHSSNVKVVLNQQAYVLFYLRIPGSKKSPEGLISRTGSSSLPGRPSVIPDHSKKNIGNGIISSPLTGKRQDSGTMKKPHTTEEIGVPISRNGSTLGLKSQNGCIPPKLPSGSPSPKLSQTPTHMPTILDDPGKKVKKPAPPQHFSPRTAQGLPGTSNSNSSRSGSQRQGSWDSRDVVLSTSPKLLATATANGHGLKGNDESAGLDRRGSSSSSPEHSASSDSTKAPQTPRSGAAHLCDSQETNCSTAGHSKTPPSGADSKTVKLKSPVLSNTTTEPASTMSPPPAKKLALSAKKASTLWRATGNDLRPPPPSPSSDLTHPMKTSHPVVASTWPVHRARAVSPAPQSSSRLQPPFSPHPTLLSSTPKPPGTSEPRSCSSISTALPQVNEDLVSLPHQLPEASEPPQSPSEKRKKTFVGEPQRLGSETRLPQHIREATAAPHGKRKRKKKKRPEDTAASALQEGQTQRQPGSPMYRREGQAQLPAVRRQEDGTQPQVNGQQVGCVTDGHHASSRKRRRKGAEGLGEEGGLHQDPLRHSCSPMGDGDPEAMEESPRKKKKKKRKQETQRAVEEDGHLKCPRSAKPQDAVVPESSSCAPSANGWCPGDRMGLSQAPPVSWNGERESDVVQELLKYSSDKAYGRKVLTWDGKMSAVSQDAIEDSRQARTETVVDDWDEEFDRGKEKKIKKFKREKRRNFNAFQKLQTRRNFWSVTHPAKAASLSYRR
In short: as §1

[3] = target: T2, USP38 (UniProt Q8NB14)
T2 sequence (whole entry): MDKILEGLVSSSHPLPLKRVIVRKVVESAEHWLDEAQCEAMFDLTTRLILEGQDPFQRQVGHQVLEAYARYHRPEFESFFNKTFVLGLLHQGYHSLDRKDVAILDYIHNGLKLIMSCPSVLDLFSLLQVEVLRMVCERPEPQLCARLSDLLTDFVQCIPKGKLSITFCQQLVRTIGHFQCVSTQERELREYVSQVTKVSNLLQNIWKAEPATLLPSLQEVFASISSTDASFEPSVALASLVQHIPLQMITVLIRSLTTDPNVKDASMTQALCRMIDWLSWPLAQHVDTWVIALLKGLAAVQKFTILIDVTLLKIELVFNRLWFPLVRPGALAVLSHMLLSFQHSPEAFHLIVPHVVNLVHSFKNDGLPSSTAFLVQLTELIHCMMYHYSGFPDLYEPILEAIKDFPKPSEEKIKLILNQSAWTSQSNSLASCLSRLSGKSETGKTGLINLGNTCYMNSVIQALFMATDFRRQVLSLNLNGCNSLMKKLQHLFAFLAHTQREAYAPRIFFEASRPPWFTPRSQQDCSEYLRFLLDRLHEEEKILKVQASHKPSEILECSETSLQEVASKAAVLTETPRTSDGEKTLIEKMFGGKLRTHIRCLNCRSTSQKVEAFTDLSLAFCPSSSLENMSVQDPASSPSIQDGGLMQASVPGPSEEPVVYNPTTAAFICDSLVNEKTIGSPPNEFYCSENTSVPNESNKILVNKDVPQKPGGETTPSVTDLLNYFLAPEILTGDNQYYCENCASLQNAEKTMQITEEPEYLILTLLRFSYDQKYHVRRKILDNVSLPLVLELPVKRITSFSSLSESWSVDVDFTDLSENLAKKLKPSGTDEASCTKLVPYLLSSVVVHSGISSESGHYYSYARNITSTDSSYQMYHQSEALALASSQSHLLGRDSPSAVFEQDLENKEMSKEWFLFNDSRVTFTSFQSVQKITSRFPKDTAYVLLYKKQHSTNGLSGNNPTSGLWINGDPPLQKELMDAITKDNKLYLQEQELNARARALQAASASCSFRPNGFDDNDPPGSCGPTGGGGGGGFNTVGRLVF
In short: as §1

[4] = target: T3, USP39 (UniProt Q53GS9)
T3 sequence (whole entry): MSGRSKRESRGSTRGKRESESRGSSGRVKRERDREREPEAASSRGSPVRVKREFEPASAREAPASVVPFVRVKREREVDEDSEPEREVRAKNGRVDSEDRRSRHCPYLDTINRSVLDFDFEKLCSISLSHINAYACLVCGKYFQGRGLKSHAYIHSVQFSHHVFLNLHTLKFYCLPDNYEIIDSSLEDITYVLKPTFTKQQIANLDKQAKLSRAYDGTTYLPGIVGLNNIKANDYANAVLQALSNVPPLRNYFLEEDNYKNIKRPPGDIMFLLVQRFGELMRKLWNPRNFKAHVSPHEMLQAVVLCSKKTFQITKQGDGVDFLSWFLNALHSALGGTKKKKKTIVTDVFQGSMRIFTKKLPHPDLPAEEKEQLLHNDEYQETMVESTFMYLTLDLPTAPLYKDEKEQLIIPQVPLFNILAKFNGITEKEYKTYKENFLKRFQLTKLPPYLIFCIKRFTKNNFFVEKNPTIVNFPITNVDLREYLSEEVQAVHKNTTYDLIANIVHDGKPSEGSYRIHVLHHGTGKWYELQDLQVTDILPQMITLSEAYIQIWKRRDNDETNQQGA
In short: as §1

[5] = target: T4, USP4 (UniProt Q13107)
T4 sequence (whole entry): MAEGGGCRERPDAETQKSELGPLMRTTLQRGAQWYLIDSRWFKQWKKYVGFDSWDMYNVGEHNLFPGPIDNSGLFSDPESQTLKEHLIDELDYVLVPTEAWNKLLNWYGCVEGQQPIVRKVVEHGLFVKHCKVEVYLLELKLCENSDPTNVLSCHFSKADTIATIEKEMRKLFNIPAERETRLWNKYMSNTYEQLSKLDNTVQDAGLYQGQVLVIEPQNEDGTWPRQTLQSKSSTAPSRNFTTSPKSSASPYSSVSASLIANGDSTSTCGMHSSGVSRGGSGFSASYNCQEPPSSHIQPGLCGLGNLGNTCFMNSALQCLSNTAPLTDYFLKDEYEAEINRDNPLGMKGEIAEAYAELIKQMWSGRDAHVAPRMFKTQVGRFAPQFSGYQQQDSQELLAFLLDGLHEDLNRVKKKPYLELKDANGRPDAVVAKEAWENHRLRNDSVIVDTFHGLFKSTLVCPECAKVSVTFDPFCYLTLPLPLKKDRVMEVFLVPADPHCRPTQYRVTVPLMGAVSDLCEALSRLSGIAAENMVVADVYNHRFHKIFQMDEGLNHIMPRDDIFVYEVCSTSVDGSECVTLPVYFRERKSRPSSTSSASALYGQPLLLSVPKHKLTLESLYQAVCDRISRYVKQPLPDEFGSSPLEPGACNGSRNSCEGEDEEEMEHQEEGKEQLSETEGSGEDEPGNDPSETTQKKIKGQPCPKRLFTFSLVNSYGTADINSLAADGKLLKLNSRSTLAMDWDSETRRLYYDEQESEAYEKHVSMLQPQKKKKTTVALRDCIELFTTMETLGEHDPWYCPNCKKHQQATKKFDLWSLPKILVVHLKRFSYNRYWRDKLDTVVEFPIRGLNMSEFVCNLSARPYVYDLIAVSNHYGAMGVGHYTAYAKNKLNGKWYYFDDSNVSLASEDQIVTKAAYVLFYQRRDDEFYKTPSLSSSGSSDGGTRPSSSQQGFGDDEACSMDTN
In short: as §1

Measured: log2 ratio of Biotin-Ahx-Ub-VS probe labelling

Chain of USP34 (Q70CQ2 whole entry, the tested form may be a part): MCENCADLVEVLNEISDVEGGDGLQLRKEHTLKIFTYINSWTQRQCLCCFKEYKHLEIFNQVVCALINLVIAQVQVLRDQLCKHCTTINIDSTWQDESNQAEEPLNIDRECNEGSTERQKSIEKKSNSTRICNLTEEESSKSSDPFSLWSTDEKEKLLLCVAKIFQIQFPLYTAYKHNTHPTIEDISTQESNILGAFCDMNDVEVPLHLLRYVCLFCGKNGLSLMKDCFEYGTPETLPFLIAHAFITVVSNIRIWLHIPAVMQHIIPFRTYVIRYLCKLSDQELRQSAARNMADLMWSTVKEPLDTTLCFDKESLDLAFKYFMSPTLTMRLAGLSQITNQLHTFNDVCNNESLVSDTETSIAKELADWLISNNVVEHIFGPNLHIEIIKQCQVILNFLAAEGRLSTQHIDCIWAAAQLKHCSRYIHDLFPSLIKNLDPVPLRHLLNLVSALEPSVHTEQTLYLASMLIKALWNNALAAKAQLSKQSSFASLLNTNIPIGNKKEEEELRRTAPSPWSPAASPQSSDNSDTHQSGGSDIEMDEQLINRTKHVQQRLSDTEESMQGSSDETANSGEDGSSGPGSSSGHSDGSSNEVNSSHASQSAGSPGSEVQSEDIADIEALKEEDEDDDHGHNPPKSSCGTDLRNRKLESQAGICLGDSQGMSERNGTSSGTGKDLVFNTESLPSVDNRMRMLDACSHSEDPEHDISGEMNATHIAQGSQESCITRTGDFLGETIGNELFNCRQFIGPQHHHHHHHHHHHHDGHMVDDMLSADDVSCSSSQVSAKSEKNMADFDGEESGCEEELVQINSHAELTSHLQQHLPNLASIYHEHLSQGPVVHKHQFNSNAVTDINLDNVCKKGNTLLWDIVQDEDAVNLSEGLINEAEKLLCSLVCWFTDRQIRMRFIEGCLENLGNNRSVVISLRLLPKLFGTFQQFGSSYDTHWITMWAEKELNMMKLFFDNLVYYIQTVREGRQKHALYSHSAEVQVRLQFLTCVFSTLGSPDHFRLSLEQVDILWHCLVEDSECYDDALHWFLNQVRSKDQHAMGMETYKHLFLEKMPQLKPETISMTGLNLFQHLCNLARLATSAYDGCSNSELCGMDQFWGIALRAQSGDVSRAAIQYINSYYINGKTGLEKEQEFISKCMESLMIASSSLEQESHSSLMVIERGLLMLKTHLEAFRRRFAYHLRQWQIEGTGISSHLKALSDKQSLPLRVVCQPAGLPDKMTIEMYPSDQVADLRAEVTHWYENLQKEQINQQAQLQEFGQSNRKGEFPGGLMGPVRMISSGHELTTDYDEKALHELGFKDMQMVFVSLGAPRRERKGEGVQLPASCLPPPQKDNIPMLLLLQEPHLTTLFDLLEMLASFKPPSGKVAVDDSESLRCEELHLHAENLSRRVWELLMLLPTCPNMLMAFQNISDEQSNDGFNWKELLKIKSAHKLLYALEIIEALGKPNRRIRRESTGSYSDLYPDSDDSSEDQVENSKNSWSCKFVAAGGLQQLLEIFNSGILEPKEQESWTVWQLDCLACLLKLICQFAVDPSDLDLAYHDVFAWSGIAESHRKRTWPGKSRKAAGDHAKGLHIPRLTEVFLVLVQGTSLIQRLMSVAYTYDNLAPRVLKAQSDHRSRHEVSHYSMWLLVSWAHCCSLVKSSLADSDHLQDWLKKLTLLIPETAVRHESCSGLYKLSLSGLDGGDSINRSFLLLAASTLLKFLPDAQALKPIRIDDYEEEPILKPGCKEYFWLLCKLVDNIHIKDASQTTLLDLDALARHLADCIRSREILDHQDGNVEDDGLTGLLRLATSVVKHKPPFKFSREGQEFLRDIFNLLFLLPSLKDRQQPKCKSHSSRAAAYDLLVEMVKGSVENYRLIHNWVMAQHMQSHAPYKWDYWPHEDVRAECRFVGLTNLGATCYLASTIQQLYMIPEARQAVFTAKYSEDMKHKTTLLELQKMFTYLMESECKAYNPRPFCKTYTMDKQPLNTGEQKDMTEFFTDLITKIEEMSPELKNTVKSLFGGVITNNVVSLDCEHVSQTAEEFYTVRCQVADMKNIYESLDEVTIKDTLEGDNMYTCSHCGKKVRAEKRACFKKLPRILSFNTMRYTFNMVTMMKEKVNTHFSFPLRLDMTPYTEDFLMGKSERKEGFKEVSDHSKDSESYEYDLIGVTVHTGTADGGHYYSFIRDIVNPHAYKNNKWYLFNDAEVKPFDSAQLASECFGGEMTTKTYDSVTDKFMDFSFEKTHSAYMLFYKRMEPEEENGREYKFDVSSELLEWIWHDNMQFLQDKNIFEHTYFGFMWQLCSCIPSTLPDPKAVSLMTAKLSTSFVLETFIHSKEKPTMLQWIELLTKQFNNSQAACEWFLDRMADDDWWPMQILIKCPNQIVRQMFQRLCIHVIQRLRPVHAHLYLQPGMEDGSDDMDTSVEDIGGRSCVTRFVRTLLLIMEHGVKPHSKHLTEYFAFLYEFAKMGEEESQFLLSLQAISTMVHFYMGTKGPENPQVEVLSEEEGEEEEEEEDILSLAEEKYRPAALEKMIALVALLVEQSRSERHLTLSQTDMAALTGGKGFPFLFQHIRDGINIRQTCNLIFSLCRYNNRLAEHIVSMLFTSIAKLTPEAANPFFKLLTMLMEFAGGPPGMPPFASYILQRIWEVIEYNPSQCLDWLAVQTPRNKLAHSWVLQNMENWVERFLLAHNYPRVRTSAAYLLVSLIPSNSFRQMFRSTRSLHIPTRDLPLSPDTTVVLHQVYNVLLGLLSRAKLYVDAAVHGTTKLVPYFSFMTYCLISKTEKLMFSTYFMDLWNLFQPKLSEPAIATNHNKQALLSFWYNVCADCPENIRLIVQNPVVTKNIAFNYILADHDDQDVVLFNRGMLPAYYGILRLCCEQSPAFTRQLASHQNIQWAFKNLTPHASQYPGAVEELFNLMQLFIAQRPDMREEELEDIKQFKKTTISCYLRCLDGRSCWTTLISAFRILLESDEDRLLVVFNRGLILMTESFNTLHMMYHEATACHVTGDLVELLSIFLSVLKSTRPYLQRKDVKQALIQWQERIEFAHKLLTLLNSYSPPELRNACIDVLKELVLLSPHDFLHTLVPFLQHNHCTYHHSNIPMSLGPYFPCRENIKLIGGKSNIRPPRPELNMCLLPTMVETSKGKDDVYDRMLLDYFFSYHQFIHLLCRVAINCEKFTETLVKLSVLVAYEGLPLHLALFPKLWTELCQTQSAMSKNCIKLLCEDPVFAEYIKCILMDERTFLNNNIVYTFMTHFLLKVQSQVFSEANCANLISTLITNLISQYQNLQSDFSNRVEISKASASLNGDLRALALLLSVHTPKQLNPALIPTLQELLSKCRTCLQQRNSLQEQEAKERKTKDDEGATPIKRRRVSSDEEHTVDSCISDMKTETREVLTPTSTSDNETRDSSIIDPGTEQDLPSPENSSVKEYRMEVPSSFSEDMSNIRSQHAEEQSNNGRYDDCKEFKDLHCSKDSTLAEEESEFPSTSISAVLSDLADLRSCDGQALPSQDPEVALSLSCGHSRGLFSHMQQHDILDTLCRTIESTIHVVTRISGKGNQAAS

CC(=O)C1CCCCN1C(=O)CCl (stereo not given)
inactive: [1] -0.216 | [2] -0.0205 | [3] -0.0979 | [4] -0.37 | [5] -0.0834
